Screening data: PubChem BioAssay, National Center for Advancing Translational Sciences (NCATS)
Only a selection was taken, and hits are over-represented in it overall.
RE007 growth inh: less growth of the S. pombe RE007 Vpr strain; S. pombe RE007 Vpr strain, BacTiter-Glo ATP luminescence, 24 h; Potency, µM (top dose mostly 92.2 µM), for inactives: top-dose activity change, negative = less growth, hits mostly inhibitors; actives 0.21% (n = 360,000); active means well fitted falling curve with a large enough effect; inconclusive means small, poorly fitted or top-dose-only effect; inactive means no such curve, though single readings can be large or run the other way; further: potency means the concentration at half of the fitted maximal effect; on the % scale 0 is the no-effect control and ±100 the full control effect; nearly all actives have a fitted effect of over 50% in size
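Fission yeast strain RE007, carrying one chromosomally integrated HIV-1 vpr copy, was seeded at OD 0.01 in PMG+AL medium with 23 nL pinned compound. After 24 h at 30 °C and 99% humidity, viability was read by BacTiter-Glo luminescence.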
Cycloheximide cs: affects cycloheximide protein synthesis inhibition readout, counter-screen. cell reporter, cycloheximide protein synthesis inhibition counterscreen. max response, %. actives 12% (n = 300,000); in the data active means max response mostly above about 13%, no sharp cut-off; inactive means mostly below about 14%; further: read at 38.3 µM for the half of the compounds with a filed dose; 0% is about no effect
Shiga toxin inh: blocks Shiga toxin action in Vero cells; Vero cells, Shiga toxin protein synthesis inhibition reporter; inhibition, % at 38.7 µM; actives 9.2% (n = 290,000); AID 2315; in the data active means inhibition mostly above about 28%, no sharp cut-off; inactive means mostly below about 43%; further: 0% is about no effect
LmPK inh: inhibitors of Leishmania mexicana pyruvate kinase. actives 0.37% (n = 290,000). Potency, µM (doses to about 57.5 µM), without a hit: top-dose activity change, negative = inhibition, usual class: inhibitors. purified LmPK, Kinase-Glo ATP luminescence, 1 h. Q27686; further: potency means the concentration at half of the fitted maximal effect; on the % scale 0 is the no-effect control and ±100 the full control effect
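Purified LmPK (0.1 nM) with 0.5 mM PEP and 0.1 mM ADP in imidazole buffer pH 7.2 with MgCl2/KCl, 1 h at room temperature. ATP formed was read by luciferase luminescence and normalized to no-enzyme and uninhibited controls.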
FBPA Giardia inh: blocks Giardia fructose-bisphosphate aldolase activity; Potency, µM (titrated, usually from 59.6 µM), for inactives: at the highest dose activity, negative = inhibition, usual class: inhibitors; actives 0.71% (n = 290,000); purified Giardia FBPA; A8B2U2; further: potency means the concentration at half of the fitted maximal effect; on the % scale 0 is the no-effect control and ±100 the full control effect; nearly all actives have a fitted effect of over 55% in size
Target sequence (A8B2U2 whole entry, looked up): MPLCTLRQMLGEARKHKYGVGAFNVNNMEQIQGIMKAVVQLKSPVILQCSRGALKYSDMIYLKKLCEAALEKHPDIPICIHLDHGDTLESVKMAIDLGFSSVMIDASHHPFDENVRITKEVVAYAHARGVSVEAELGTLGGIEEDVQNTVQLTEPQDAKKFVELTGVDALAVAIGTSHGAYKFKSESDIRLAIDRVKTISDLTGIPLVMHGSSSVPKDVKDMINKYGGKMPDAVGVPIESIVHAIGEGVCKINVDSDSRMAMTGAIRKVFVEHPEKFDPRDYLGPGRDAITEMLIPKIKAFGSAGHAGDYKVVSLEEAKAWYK
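40 nM FBPA preincubated 10 min at RT with compound (up to 57.5 uM final), then substrate plus GAPDH/TPI/NAD/arsenate coupling and diaphorase/resazurin added. Fluorescence read after 20 min at RT, 525/598 nm.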
Tb PYK inh: T. brucei pyruvate kinase inhibition; Q57TT1; TbPYK enzyme, Kinase-Glo Plus ATP luminescence, 45 min; Potency, µM (doses to about 76.8 µM), inactives show at the top dose activity, negative = inhibition, usual class: inhibitors; actives 0.12% (n = 410,000); AID 624173; further: potency means the concentration at half of the fitted maximal effect; on the % scale 0 is the no-effect control and ±100 the full control effect; nearly all actives have a fitted effect of over 50% in size
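Readout: single end-point luminescence (Kinase-Glo Plus, 10 min). Reaction conditions were TbPYK/substrate plus 130 uM ADP, 45 min at RT, pH 7.2 TEA buffer. No-enzyme wells served as controls, and data were normalized before concentration-response fitting.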
Numbers without * were called inactive; u = inconclusive; x = no result given; + = active, no number; ! = not active in a repeat; [ ] = dose if it differs, or a comment. Unless noted, the call rests on the fitted dose curve; in most records, active means well fitted curve in the direction sought with a large enough effect; inconclusive means small, poorly fitted or top-dose-only effect, or another doubt; inactive means no such curve, though single readings can be large; an effect the other way counts as inactive or inconclusive.

SMILES	RE007 growth inh	Cycloheximide cs	Shiga toxin inh	LmPK inh	FBPA Giardia inh	Tb PYK inh
Cn1cccc1C(=O)NCc1ccc(S(N)(=O)=O)cc1	0.8%	-2.2	-2.2	1.1%	-0.6%	-3.3%
CCc1ccc(Nc2nnc(SCC(=O)Nc3cccc(S(=O)(=O)NC4=NCCCCC4)c3)s2)cc1	x	49.1*	+	1.9%	-1.0%	-14.9%
CCOC(=O)c1cc(/C(C)=N/OC(=O)c2ccc(Cl)cc2)on1	-11.2%	3.1	-16.2	0.9%	1.5%	0.6%
CCCC(=O)Nc1ccc(-c2nc3ncccc3o2)cc1C	x	x	x	x	x	-0.4%
Cc1ccc2nc(NC(=O)CNS(=O)(=O)c3ccc(Br)s3)sc2c1	10.5%	22.4*	15.3	8.3%	9.2%	-1.8%
Cc1cccc(OC(=O)c2cccnc2)c1	-0.4%	-2.5	x	3.6%	0.8%	-19.7%
O=C(CCCCCn1c(=O)c2sccc2n(CC(=O)Nc2cccc(Cl)c2)c1=O)NCc1ccc2c(c1)OCO2	x	x	x	x	x	-4.3%
Cc1ccc2[nH]c3c(NCCN4CCOCC4)ncnc3c2c1	2.7%	14.1*	52.6*	1.8%	-0.6%	-5.0%
Cc1cc(C(=O)NC2CCCc3c2cnn3-c2ccc(C)c(C)c2)n(C)n1 (configuration not stated)	-1.0%	-1.1	-1.9	-1.0%	x	8.0%
O=C(NCCc1ccccc1)c1coc(=O)c(Br)c1	-9.6%	13.8*	26.3	3.5%	-3.5%	2.2%
CN1C(=O)/C(=C\C=C2/CCCN2C)N(C)C1=S	-16.4%	22.8*	54.4	-3.2%	u	1.9%
CSc1cccc(NC(=O)c2cnccn2)c1	-12.2%	30.7*	39.4	-9.4%	-0.1%	-4.9%
COc1cccc2cc(C(=O)N3CCc4ccccc4C3)c(=O)oc12	-5.4%	24.3*	39.4	5.2%	-2.7%	-8.7%
O=C(NCCc1ccccc1)C(=O)c1cn(CC(=O)N2CCCC2)c2ccccc12	-6.5%	19.2*	6.2	-0.3%	x	-9.6%
CC(C)(C)C(=O)COc1ccccc1[N+](=O)[O-]	u	-2.9	-5.9	0.5%	0.8%	4.3%
CCCNC(=O)C1CCC(Cn2c(=O)c3sccc3n(CC(=O)N3CCCC(C)C3)c2=O)CC1 (configuration not stated)	x	x	x	x	x	-4.0%
CCCCCCCCCC[Si](C)(C)CCC(=O)NC(Cc1ccc(C)cc1)c1ccccc1 (configuration not stated)	x	x	x	x	-4.5%	x
COc1ccc(-c2coc3c(C(=O)Nc4cccnc4)cccc23)c(C)c1	9.9%[18.4 µM]	x	x	x	x	-7.9%
CN(C(=O)CO)c1c(I)c(C(=O)NCC(O)CO)c(I)c(C(=O)NCC(O)CO)c1I (configuration not stated)	x	x	x	x	x	9.8%
O=C(CSc1cn(CC(=O)N2CCCCC2)c2ccccc12)NCc1ccc(F)cc1	x	x	x	x	x	-18.3%
O=C(NCc1ccco1)Nc1ccc([N+](=O)[O-])cc1	3.6%	25.7*!	23.9	-1.8%	2.9%	4.8%
COc1ccc(-c2cc(=O)c3c(O)cc(O)cc3o2)cc1O	x	34.0*	70.1*	x	-0.1%	x
CCN(CC)S(=O)(=O)c1cccc(C(=O)Oc2cccc(NC(=O)c3cccs3)c2)c1	-5.0%	24.6*	-5.1	1.0%	-0.3%	-1.4%
COC(=O)N/N=C(\C)c1ccc(C)c([N+](=O)[O-])c1	-4.0%	18.6*	17.5*	-7.9%	-0.6%	-3.2%
O=c1n(Cc2ccc([N+](=O)[O-])cc2)c2ccccc2c2nc(-c3ccccc3)nn12	x	x	x	x	x	0.8%
SMILES	RE007 growth inh	Cycloheximide cs	Shiga toxin inh	LmPK inh	FBPA Giardia inh	Tb PYK inh
CC(NC(=O)C1CCCN1C(=O)CN)C(=O)O (configuration not stated)	x	7.2	10.3	x	-5.7%	x
Cc1ccc(CSc2nnc(Nc3ccc(C)cc3)s2)cc1	-3.3%	-1.3	-6.8	4.7%	-9.6%	-1.4%
O=C(COC(=O)CC1CCCC1)Nc1ccc(Cl)cc1	-21.3%	x	x	x	x	-6.1%
O=[N+]([O-])c1ccc(COc2ccc(CNc3ccccc3)cc2)cc1	-14.8%	36.1*	34.1	-5.0%	-2.3%	2.7%
Cc1[nH]n(-c2ccc([N+](=O)[O-])cc2)c(=O)c1C=NCCN1CCN(C(=O)c2ccc(F)cc2)CC1	-10.8%	-3.4	-15.1	-20.9%	3.3%	2.7%
Cc1ccccc1NC(=O)c1nc(S(C)(=O)=O)ncc1N(Cc1ccco1)Cc1sccc1C	x	x	x	x	x	2.0%
CCC(C)NC(=O)CSc1nnc(-c2cc(-c3ccc(C)cc3)nc3ccccc23)n1N (configuration not stated)	7.1%	0.8	-1.6	6.8%	4.5%	-15.2%
Cc1cc(C)n(Cc2cccc(C(=O)N/N=C/c3ccncc3)c2)n1	0.2%	18.2	-12.5	-8.6%	x	-0.9%
Cc1nc2ccc(C(=O)NCCCn3ccnc3)cn2c1N(C)C(=O)CCc1ccccc1	-4.1%[18.4 µM]	x	x	x	x	-6.6%
Cc1ccc(/C=C/C(=O)Nc2ccccc2C(N)=O)cc1	-23.9%	45.9*	63.5*	-17.3%	-0.6%	-3.3%
CCN(CC)CCn1c(NC(=O)c2ccc(C)cc2)nc2ccccc21	2.7%	44.3*	x	4.0%	14.0%	-5.7%
C/C(=N\NC(=O)c1ccccc1Cl)c1c(O)n(C2CCCCC2)c(=O)[nH]c1=O	-4.2%	32.4*	35.1*	-8.1%	14.3%	-1.7%
CCOC(=O)c1sc(NC(=O)Nc2ccc(Cl)cc2)cc1C	24.1%	46.4*	67.2*	-2.6%	-7.1%	2.5%
CCOCC(=O)Nc1nc2ccc(OC)cc2s1	-21.3%	52.6*	67.1*	u	-3.4%	-22.8%
O=C(Nc1ccc2ccccc2n1)Nc1cccs1	3.7%	-0.8	31.0	4.6%	7.4%	3.3%
O=C(Nc1ccc2nc(SCCOc3ccccc3)sc2c1)c1ccccc1F	x	x	x	x	x	-2.7%
CCc1c(C)sc2c1CCN(Cc1cccc(OC)c1)C2c1ccccc1 (configuration not stated)	x	x	x	x	x	0.0%
Cc1nn2cc(-c3ccc(Cl)cc3)cnc2c1Cl	3.7%	28.9*	49.3*	-15.7%	-2.0%	-1.7%
Cc1ccc2occ(CC(=O)Nc3ccc(Cl)c(C(F)(F)F)c3)c2c1	x	x	x	x	x	0.9%
CCOC(=O)CC(=O)CSc1nc2ccc(OC)cc2cc1C	-0.3%	20.6*	50.6*	4.6%	-6.1%	-0.7%
C=CCNC(=O)c1ccc(-c2nc(-c3ccccc3)cs2)cc1	-12.9%[3.69 µM]	32.5*	51.5*	-4.1%	-15.6%	x
Cc1ccc(NC(=S)Nc2ccc3cn[nH]c3c2)cc1	-20.6%	17.9*	33.5	1.7%	-27.1%	-22.1%
CCN=C1S/C(=C/c2ccc(-c3ccc(F)cc3)o2)C(=O)N1CC	-11.4%	6.9	21.1	-7.5%	-0.1%	1.9%
